Compound activity as filed in PubChem.
a7 integrin act = integrin-mediated muscular dystrophy alleviation activation; AID 624291; 350,000 tested, 0.064% active; Potency, µM (doses to about 38.3 µM), hits mostly activators; alpha7betagal myoblasts, beta-gal FDG fluorescence, 48 h; further: nearly all actives have a fitted effect of over 60% in size
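Alpha7betagal+/- myoblasts (passage 13) were plated 16-24 hr, then exposed to compounds (1:260 dilution of DMSO stock) for 48 hours at 37C. After MPER lysis, β-galactosidase reporter activity was read as FDG fluorescence (ex 480/em 540) after 30 minutes.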
MCF10A rereplic = inducers of DNA re-replication in MCF 10A breast cells. MCF 10A DNA re-replication, Hoechst nuclear intensity, 48 h. Potency, µM (highest dose often 46.1 µM), most hits filed as activators. 350,000 tested, 2.9% active. AID 624296; further: nearly all actives have a fitted effect of over 50% in size
Mito fusion act = blocks mitochondrial division or promotes mitochondrial fusion; S. cerevisiae fusion-defective mutant growth rescue, CellTiterGlo 48 h; Potency, µM (highest dose often 46.1 µM), most hits filed as activators; 320,000 tested, 0.23% active; further: nearly all actives have a fitted effect of over 45% in size
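S. cerevisiae fusion-defective temperature-sensitive mutants (e.g. fzo1-1, mgm1-5) grown 48 h at 37C in YPEG (ethanol/glycerol non-fermentable) medium with 23 nl compound per well; growth rescue read as CellTiterGlo luminescence.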
AT treatment = candidate therapy for ataxia-telangiectasia; F2112 A-T fibroblasts, KAP-1 phosphorylation AlphaLISA; neocarzinostatin DNA damage 30 min before lysis; Potency, µM (titrated, usually from 57.5 µM), actives largely listed as activators; 320,000 tested, 0.19% active; AID 485349; further: nearly all actives have a fitted effect of over 45% in size
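ATM-like activity read as KAP-1 phosphorylation via AlphaLISA donor/acceptor antibody pairs after lysis and 6 hr at 25C. Cells were ATM-null patient fibroblasts (F2112, hTERT), dosed 60 min, then exposed to the DSB inducer NCS for 30 min.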
SW480 rereplic = inducers of DNA re-replication in SW480 colon cancer cells. SW480 DNA re-replication, Hoechst DNA content imaging, 48 h. Potency, µM (doses to about 46.1 µM), actives largely listed as activators. 340,000 tested, 1.8% active; further: nearly all actives have a fitted effect of over 55% in size
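Image-based read-out: total Hoechst fluorescence of nuclei (405 nm excitation, 500-530 nm emission), with hits raising the fraction of high-intensity nuclei. SW480 colon cells incubated 48 hr with compounds at 37 C.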
Each line names hits and unclear results; the compound was inactive in the other large screens. This is a sample that favours compounds with a hit; in the whole collection about 4.2% have one here. The call rests on the fitted dose curve; in most records, active means well fitted activation curve with a large enough effect; inconclusive means small, poorly fitted or top-dose-only effect; inactive means no such curve, though single readings can be large or run the other way.

CC1(C)Cc2c(C#N)c(NCCN3CCOCC3)nc(-c3ccco3)c2CO1	MCF10A rereplic 23µM
NNc1nc(-c2ccccc2Cl)c2cc(Br)ccc2n1	none
COc1ccc(NC(=O)CN2C(=O)NC3(CCCC3)C2=O)c(OC)c1	none
CCc1ccc2c(c1)/C(=C/C(=O)c1cccs1)C(=O)N2	MCF10A rereplic inconclusive, SW480 rereplic 9.2µM
C[C@H](CO)N1C[C@H](C)[C@@H](CN(C)CC2CC2)Oc2c(NC(=O)Cc3ccccc3)cccc2C1=O	SW480 rereplic inconclusive (no result: Mito fusion act)
COc1ccc(Cl)cc1NC(=O)CN(C)CC(=O)Nc1ccccc1N1CCOCC1	MCF10A rereplic inconclusive, SW480 rereplic 5.2µM
O=C1C(Cl)=C(Nc2ccc(O)cc2)C(=O)c2ccccc21	MCF10A rereplic 2.9µM
CCCc1cc(C(=O)N2CCCC(Cc3ccccc3C)(C(=O)OCC)C2)no1 (stereo not drawn)	SW480 rereplic inconclusive
COC(=O)C1=CC(C(=O)c2cccs2)=NN(c2ccc(OC)cc2)C1C(=O)OC (stereo not drawn)	MCF10A rereplic inconclusive, Mito fusion act 18µM
COc1cc(/C=C(/C(=O)c2cccs2)c2nc3ccccc3[nH]2)ccc1O	MCF10A rereplic 4.11µM, AT treatment 25.1µM, SW480 rereplic 7.31µM
CCCc1cc(C(=O)N/N=C/c2ccc(C)o2)c2ccccc2n1	MCF10A rereplic inconclusive, SW480 rereplic inconclusive
Cc1ccc(-c2csc3nc4c5ccccc5c(NCCCN5CCOCC5)nn4c(=O)c23)cc1	none (no result: a7 integrin act, MCF10A rereplic, SW480 rereplic)
CN(C)CCCN(Cc1cc2cc3c(cc2[nH]c1=O)OCO3)C(=S)Nc1ccccc1	none
Cc1[nH]oc(=O)c1N=Nc1ccc2[nH]c(=O)[nH]c2c1	none (no result: Mito fusion act, AT treatment)
Cc1ccc(C(=O)N2CCN(c3cccc(Cl)c3)CC2)cc1C	MCF10A rereplic 18µM, SW480 rereplic 12µM
COc1ccccc1N1C(=O)CC(Nc2ccc(N3CCOCC3)cc2)C1=O (stereo not drawn)	none
O=C(N/N=C/c1ccc([N+](=O)[O-])o1)c1ccccc1NS(=O)(=O)c1cccs1	MCF10A rereplic 18µM, SW480 rereplic inconclusive
CC1CCc2nc(NC(=O)CN3CCN(Cc4ccc5c(c4)OCO5)CC3)sc2C1 (stereo not drawn)	MCF10A rereplic 13µM
CC(C)OC(=O)c1c(-c2ccc(C(C)C)cc2)csc1NC(=O)C1CCCO1 (stereo not drawn)	MCF10A rereplic 18.4µM
O=C(O)CCC(=O)N1CCN(c2nc(-c3ccccc3)c3cc(Br)ccc3n2)CC1	MCF10A rereplic 23.1µM, SW480 rereplic inconclusive
CCOC(=O)C1=C(C)C/C(=N\NC(=O)c2ccccc2O)CC1	a7 integrin act inconclusive, SW480 rereplic 18µM
O=C(NCCOc1ccc(Cl)cc1)c1cccc(S(=O)(=O)N2CCCC2)c1	MCF10A rereplic inconclusive
CCCNC(=S)Nc1ccc(F)cc1F	none
CCN(Cc1nc2cc(Cl)ccc2c(=O)[nH]1)C(=O)c1nn(C)c(=O)c2ccccc12	none
Cc1ccc(Sc2c(O)c3ccccc3n(C)c2=O)cc1	Mito fusion act 14.1µM
CCc1cc2c(COC(=O)c3cccc(NS(C)(=O)=O)c3)cc(=O)oc2cc1O	MCF10A rereplic 9.2µM
O=C(CSc1nnc(NC(=O)c2ccc(F)cc2F)s1)NC1CCCC1	none
Nc1nnnn1/N=C/C(Br)=C/c1ccccc1	MCF10A rereplic 2.6µM, SW480 rereplic 2.8µM
Cc1cc(C)c2c(N)c(C(=O)Nc3cccc(C)c3C)sc2n1	MCF10A rereplic 16µM, SW480 rereplic 12µM
CCC1(C)Cc2c(sc3nc(NN)n(C)c(=O)c23)CO1 (stereo not drawn)	MCF10A rereplic 21µM, SW480 rereplic inconclusive (no result: AT treatment)
Cc1ccc(C)c(CSCc2nc3ccccc3[nH]2)c1	MCF10A rereplic 18µM
Cc1nn(C(C)C(=O)NCCCN2CCCCCC2)c(=O)c2cc3sccc3n12 (stereo not drawn)	none
c1ccc(CN2CCN(C(c3ccccc3)c3nnnn3Cc3ccccc3)CC2)cc1 (stereo not drawn)	none (no result: AT treatment)
O=C1CC(Nc2ccc(N3CCOCC3)cc2)C(=O)N1c1ccccc1 (stereo not drawn)	MCF10A rereplic 8.2µM, SW480 rereplic inconclusive
CCc1nc(N2CCN(C(=O)c3ccccc3)CC2)c2c3c(sc2n1)CCCC3	MCF10A rereplic inconclusive
COc1ccc(S(=O)(=O)N(NC2=NS(=O)(=O)c3ccccc32)C(=O)C(C)C)cc1	a7 integrin act 2.5µM
Cc1ccc2c(CN(C)Cc3cccc(F)c3)cc(=O)oc2c1	MCF10A rereplic inconclusive, SW480 rereplic inconclusive
CC(C)(C)N(Cc1ccccc1)C(=O)COC(=O)c1ccc(S(=O)(=O)N2CCOCC2)cc1	none (no result: Mito fusion act)
CCOc1ccc(NC(=O)CSc2nc3ccccc3nc2N2CC(C)OC(C)C2)cc1 (stereo not drawn)	none
O=C1COc2ccc(C(=O)CCl)cc2N1	MCF10A rereplic 21µM, SW480 rereplic 21µM
COc1ccc(S(=O)(=O)N2CCC(C(=O)Nc3ccc(F)cc3)CC2)c2cccnc12	a7 integrin act inconclusive
CCN(CC(=O)Nc1ccccc1-c1ccccc1)Cc1nc2ccccc2c(=O)[nH]1	MCF10A rereplic 6.51µM, SW480 rereplic inconclusive
O=C(N/N=C/c1ccc[nH]1)c1ccc(COc2cccc3cccnc23)cc1	MCF10A rereplic inconclusive
c1ccc2cc(CSCc3nc4ccccc4[nH]3)ccc2c1	MCF10A rereplic 21µM, Mito fusion act inconclusive
O=[N+]([O-])C(=C1NCCN1)C(Cl)=C(Cl)Cl	none
Nc1nc(N)c2cc(Sc3ccc4ccccc4c3)ccc2n1	MCF10A rereplic 16µM, SW480 rereplic inconclusive
CN(C)N1C(=O)c2c(Cl)c(Cl)c(Cl)c(Cl)c2C1=O	none (no result: Mito fusion act, AT treatment)
CSc1ccc(CN(C)Cc2nc3cc(C(F)(F)F)ccc3c(=O)[nH]2)cc1	none
O=C(O)CCC(=O)N1CCN(c2nc(-c3ccccc3Cl)c3cc(Br)ccc3n2)CC1	MCF10A rereplic 20.6µM
COc1ccc(CC(=O)N/N=C/c2c(C)n(C)c3ccccc23)cc1OC	MCF10A rereplic 7.3µM, SW480 rereplic 15µM
O=C(Nc1nc2c(s1)CN(Cc1ccccc1)CC2)c1cccc(S(=O)(=O)N2CCc3ccccc32)c1	MCF10A rereplic 10µM, SW480 rereplic 16µM
Cc1ccc(NC(=S)N(CCN(C)C)Cc2cc3cccc(C)c3[nH]c2=O)cc1	MCF10A rereplic inconclusive, SW480 rereplic 20.6µM
CCCC(C(=O)NCC1CCCO1)N(Cc1ccccc1)C(=O)CNS(=O)(=O)c1ccccc1 (stereo not drawn)	MCF10A rereplic inconclusive
COc1ccc([C@]23Cc4ccccc4C(O2)C2=C(CC4(CCCCC4)OC2=O)O3)cc1	none (no result: a7 integrin act, MCF10A rereplic, SW480 rereplic)
COc1ccc(OC)c(NC(=O)CN(Cc2ccc(F)cc2)C2CCCCC2)c1	MCF10A rereplic 18µM
C[C@@H]1CN([C@@H](C)CO)C(=O)CCCn2nncc2CO[C@@H]1CN(C)S(C)(=O)=O	none (no result: MCF10A rereplic, Mito fusion act, AT treatment, SW480 rereplic)
Cc1nc(N2CCN(C)CC2)c2c(C)c(C(=O)Nc3ccc(F)cc3)sc2n1	none
CC(=O)c1c(C)[nH]c(C(=O)OCC(=O)c2ccc(Br)cc2)c1C	none (no result: MCF10A rereplic, Mito fusion act, AT treatment, SW480 rereplic)
CCSc1nc(CC)c2c(c1C#N)CCCC2	Mito fusion act 8.91µM, SW480 rereplic 0.517µM
Cn1c(-c2ccccc2)c(C=O)c2ccccc21	none
